An excerpt weighted towards active compounds, which were near 4.1% of everything screened.
FMDV antiviral: antivirals against foot and mouth disease virus; FMDV antiviral cell-based qHTS; Potency, µM (doses to about 57.9 µM), for the others: at the highest dose activity change, negative = inhibition, actives largely listed as inhibitors; 410,000 compounds, 1.2% hits; AID 1159524; calls by dose curve; tested in HEK293T cells; further: read-out not given here; nearly all actives have a fitted effect of over 45% in size
AMA1-RON2 inh: disrupts binding of P. falciparum AMA1 to RON2; AlphaScreen AMA1-biotinylated RON2 peptide binding; Potency, µM (highest dose often 58.2 µM), for inactives: at the highest dose activity change, negative = inhibition, actives largely listed as inhibitors; 360,000 compounds, 0.2% hits; AID 720542;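 further: 0% = vehicle wells and -100% = peptide control; nearly all actives have a fitted effect of over 45% in size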
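AMA1 (3D7) with his tag at 25 nM final met compounds first, then biotinylated RON2 peptide at 25 nM; detection used donor plus acceptor beads, 10 µg/mL apiece, read by AlphaScreen after 30 min at room temperature.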
AmpC detergent: blocks E. coli AmpC beta-lactamase in detergent assay; P00811; AmpC hydrolysis of nitrocefin, absorbance 480 nm, 0.01% Triton; Potency, µM (titrated, usually from 114 µM), without a hit: at the highest dose activity change, negative = inhibition, hits mostly inhibitors; 370,000 compounds, 0.041% hits; AID 485294;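 further: 0% = no-compound wells and -100% = no-enzyme wells; nearly all actives have a fitted effect of over 25% in size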
Target sequence (P00811 whole entry, looked up): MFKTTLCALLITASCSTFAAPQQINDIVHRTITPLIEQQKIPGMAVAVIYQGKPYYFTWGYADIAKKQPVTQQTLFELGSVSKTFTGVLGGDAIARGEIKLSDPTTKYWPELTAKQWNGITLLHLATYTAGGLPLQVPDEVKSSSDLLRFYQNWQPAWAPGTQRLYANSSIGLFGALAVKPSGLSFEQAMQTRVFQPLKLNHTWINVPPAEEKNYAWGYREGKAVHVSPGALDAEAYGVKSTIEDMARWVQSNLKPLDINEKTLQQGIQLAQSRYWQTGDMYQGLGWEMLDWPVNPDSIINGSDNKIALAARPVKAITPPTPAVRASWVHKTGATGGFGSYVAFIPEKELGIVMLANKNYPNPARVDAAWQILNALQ
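AmpC (5.3 nM in the dispensed reagent) in 20 mM phosphate pH 7.0 with 0.01% (detergent screen) or 0.0001% Triton X-100 was preincubated with compounds for 15 min at room temperature. Nitrocefin was then added from an 800 uM solution, and hydrolysis was followed at 480 nm.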
Sm TGR inh: inhibitors of Schistosoma mansoni thioredoxin glutathione reductase. Q962Y6. Potency, µM (titrated, usually from 114 µM), for the others: at the highest dose activity change, negative = inhibition, hits mostly inhibitors. purified TGR, DTNB reduction, TNB absorbance 405 nm. AID 485364. 360,000 compounds, 3% hits; further: nearly all actives have a fitted effect of over 60% in size
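TGR 20 nM + NADPH 100 uM (dispensed conc.), cpd preinc 15 min RT; start with NADPH (500 uM addition) then DTNB (15 mM addition). Kinetic TNB absorbance, 405 nm filter. Four-parameter Hill fit across titration.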
AmpC no deterg: inhibitors of E. coli AmpC beta-lactamase without detergent. 330,000 compounds, 0.52% hits. AmpC nitrocefin hydrolysis, absorbance 480 nm, 0.0001% Triton. P00811. Potency, µM (top dose mostly 57.1 µM), inactives show at the top dose activity change, negative = inhibition, hits mostly inhibitors;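 further: plate controls were no compound for no effect and no enzyme for full effect; nearly all actives have a fitted effect of over 20% in size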
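20 mM phosphate pH 7.0 + 0.01% (detergent screen) or 0.0001% Triton X-100; 5.3 nM AmpC reagent; cpd preinc 15 min RT; nitrocefin (800 uM stock) to start; A480 q20 s × 4 min; Activity was normalised to no-enzyme and no-compound control wells.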
An asterisk follows results filed as active; ? = inconclusive; nt = no result given; [ ] = dose if it differs, or a comment. Unless noted, the call rests on the fitted dose curve; in most records, active means well fitted curve in the direction sought with a large enough effect; inconclusive means small, poorly fitted or top-dose-only effect, or another doubt; inactive means no such curve, though single readings can be large; an effect the other way counts as inactive or inconclusive. Unless noted, on the % scale 0 is the no-effect control and ±100 the full control effect; potency means the concentration at half of the fitted maximal effect.

SMILES	FMDV antiviral	AMA1-RON2 inh	AmpC detergent	Sm TGR inh	AmpC no deterg
Cc1c(N=Nc2c(O)n(C)c(=O)n(C)c2=O)c(=O)n(-c2ccccc2)n1C	?	92.6%	?	0.1%	-13.6%
Cc1ccccc1Nc1cc2ccccc2c(=O)[nH]1	-12.0%	-0.8%	?	3.16µM*	-38.1%
CC1=C(C(=O)Nc2ccc(C)cc2C)C(c2ccc(O)cc2)n2nc(SCC(=O)c3ccc(C)cc3)nc2N1 (centres undefined)	-17.7%	nt	-5.0%	-6.8%	nt
COC(=O)N/N=C(C)\C=C\c1ccco1	42.6%	20.1%	-8.3%	44.7µM*	-11.6%
CC(C)CC(=O)/C=C/n1c(=S)oc2ccccc21	?	-7.3%	?	6.31µM*	-23.8%
CCCCN1C(=O)CC(Nc2ccc(CC)cc2)C1=O (centres undefined)	67.3%	6.2%	-0.1%	?	-23.2%
C=CCOc1ccc(C2=NOC(C(=O)Nc3ccc4c(c3)OCCO4)C2)cc1OC (centres undefined)	-26.4%	0.1%	-10.5%	?	78.3%
CC(=O)Nc1cc([As](=O)(O)O)ccc1O	-14.9%	-0.3%	-11.3%	7.08µM*	-37.5%
COc1ccc(F)cc1S(=O)(=O)NCCc1csc2nc(-c3cccc(C)c3)nn12	63.9%	nt	3.2%	10.6%	nt
CC(=O)N(/N=C/c1ccc([N+](=O)[O-])o1)c1nc2ccccc2c(=O)n1-c1ccccc1	-2.5%	-2.2%	1.5%	39.8µM*	-5.7%
COc1ccccc1CNC(=O)CCc1c(C)nn(-c2ccc(N3CCCC3)nn2)c1C	-16.0%	nt	17.7%	-0.5%	nt
CN(C)c1nc2cc3c(cc2cc1CN(CC1CCCO1)C(=O)/C=C/c1cccs1)OCO3 (centres undefined)	-17.8%	nt	nt	nt	nt
c1ccc2c(c1)CCN(c1nc3cc4c(cc3s1)OCCO4)C2	7.94µM*	-24.8%	0.0%	-15.7%	-7.7%
O=C(Cn1cc(/C=N/NC(=O)c2ccccc2Br)c2ccccc21)Nc1ccc(F)cc1	-12.2%	1.2%	-8.6%	4.8%	14.1µM*
CC(=O)/C=C/n1c(=S)oc2ccccc21	3.16µM*	7.8%	-8.7%	2.51µM*	-4.2%
Cc1ccc(N2C(=O)C3C4C=CC(CNC(=S)N5CCN(c6cccc(C)c6)C(C)C5)(O4)C3C2=O)cc1 (centres undefined)	-1.2%	15.1%	-2.1%	3.16µM*	-5.9%
O=c1c2ccc(Cl)cc2[nH]c(=S)n1CCCN1CCOCC1	0.0%	25.0%	-11.6%	-3.0%	-25.5%
COc1cc(Cl)c(CN2CCOc3ccc(CN4CCCCC4CO)cc3C2)cc1OC (centres undefined)	-4.3%	nt	nt	nt	nt
Cc1nn2c(=O)cc(COC(=O)c3cccc(NC(=O)c4cccs4)c3)nc2s1	10µM*	nt	5.8%	5.2%	nt
O=C(CC(O)(c1ccccc1)C(F)(F)C(F)F)c1cccs1 (centres undefined)	-17.2%	1.3%	-10.6%	-8.9%	nt
CCN(CC)C(=O)c1ccc(S(=O)(=O)Cc2ccc(C)cc2)c([N+](=O)[O-])c1	?	-15.4%	-10.1%	7.94µM*	9.3%
COc1ccc(C2/C=C\CN(S(=O)(=O)c3ccc(C)cc3)[C@H](Cc3ccccc3)C(=O)N2Cc2ccc(F)cc2)cc1 (some centres undefined)	-4.0%	-6.1%	0.7%	28.2µM*	-11.5%
CCOC(=O)C1CCN(C(c2cccc(F)c2)c2c(O)cc(C)n(Cc3ccco3)c2=O)CC1 (centres undefined)	-24.6%	nt	22.1%	10µM*	nt
CCC(O)CNC(=O)c1cnn(-c2nccc(-c3cc(C)sc3C)n2)c1C1CC1 (centres undefined)	36.1%	nt	nt	nt	nt
CCc1cc2ccc(OC)cc2nc1SCC(=O)NNC(=O)c1ccco1	-10.9%	27.0%	2.0%	8.91µM*	-17.5%
SMILES	FMDV antiviral	AMA1-RON2 inh	AmpC detergent	Sm TGR inh	AmpC no deterg
Cc1nc2ccccc2n2c(O)c(CC(=O)O)cc12	nt	-1.4%	0.6%	35.5µM*	-20.1%
CCOC(=O)c1ccc(N2N=C(C)/C(=C/C=C/c3ccco3)C2=O)cc1	-1.1%	-10.9%	0.3%	?	-40.1%
Cc1ccc(CN2CCCn3nc(C(=O)NCc4cc(C)ccc4C)cc3C2=O)cc1	-22.4%	nt	-2.1%	-3.9%	nt
CCCNC(=O)c1ccc(S(=O)(=O)c2ccc(OC)cc2)c([N+](=O)[O-])c1	?	-4.9%	2.1%	2.24µM*	-39.3%
COc1ccc(-c2cc3nc(CCl)[nH]c(=O)c3s2)cc1	14.1µM*	33.9%	3.7%	-17.1%	-12.4%
CC(C)c1cnc2c(c1SCC(=O)NCc1ccccc1Cl)c(=O)n(C)c(=O)n2C	7.0%	nt	8.1%	20.9%	nt
C(=C\c1ccccc1)/C=N/Nc1ccc2nncn2n1	0.3%	2.3%	4.6%	0.0%	-14.9%
Cc1ccc(N(CC(=O)Nc2ccc(F)cc2F)S(=O)(=O)c2cccs2)cc1	0.0%	nt	-0.8%	-1.8%	nt
Cc1[nH]c2ccc(C(=O)NCCc3ccccc3Cl)cc2c1C	37.7%	nt	3.6%	-0.9%	nt
c1cncc(-c2nc(NCc3ccc4c(c3)OCO4)c3ccccc3n2)c1	?	23.7%	9.0%	-7.1%	-44.3%
O=C(O)C1=C[C@@H](c2ccc(C(F)(F)F)cc2)C[C@@H](OCc2ccc(CO)cc2)O1	1.9%	-8.7%	-2.5%	39.8µM*	-19.8%
O=C(O)COc1ccc2c(c1)O/C(=C\c1cccs1)C2=O	11.9%	-10.9%	1.1%	10.2%	-14.0%
COC(=O)c1nc(NC(=O)c2ccc(Br)cc2)n[nH]1	-11.3%	-13.4%	-5.2%	?	nt
N#Cc1nc(-c2ccc(F)cc2)oc1NCCN1CCOCC1	-0.6%	14.2%	?	-3.9%	0.631µM*
COc1ccc(CN2CCC(N3CC(C)OC(C)C3)CC2)c(OC)c1OC (centres undefined)	-18.6%	12.6µM*	?	-7.7%	-10.5%
O=C1ON=C(c2ccccc2)/C1=C/c1ccc(O)c(O)c1	?	46.1%	-0.4%	5.01µM*	-21.8%
CC(C)N(Cc1cc2ccccc2[nH]c1=O)C(=O)c1ccco1	9.7%	4.4%	2.2%	28.2µM*	7.9%
COc1ccc(C2C(=O)N(C3CCCCC3)CC(=O)N2Cc2ccco2)cc1 (centres undefined)	-18.0%	-5.8%	-0.9%	31.6µM*	5.7%
CCCCN1C(=O)C(CC(=O)NC2CCCCC2)CC(C(=O)N2CCOCC2)=C1C (centres undefined)	-18.6%	1.7%	nt	nt	nt
Nc1ncnc(Sc2ccc(Cl)cc2)c1[N+](=O)[O-]	?	5.2%	8.0%	?	-4.9%
O=C(NCc1ccc2c(c1)OCO2)c1nc(S(=O)(=O)Cc2ccccc2)ncc1Cl	15.8µM*	1.5%	2.8%	3.16µM*	-14.3%
CCOC(=O)C(=O)NCC(c1ccco1)S(=O)(=O)c1cccs1 (centres undefined)	-2.9%	-1.0%	-14.1%	2.51µM*	-10.0%
O=C(CSc1ccc(Cl)cc1)N/N=C/c1ccc([N+](=O)[O-])o1	-12.0%	20.0%	-1.5%	5.62µM*	-31.2%
O=c1c2cn[nH]c2nc(SCc2ccccc2F)n1-c1ccc(Br)cc1	-20.5%	62.6%	?	0.0%	11.2µM*

Screening results as filed in PubChem.
